Bioassay records (PubChem BioAssay)
FBPA Giardia inh = Giardia lamblia aldolase inhibition. 0.71% of 290,000 active. Potency, µM (titrated, usually from 59.6 µM), hits mostly inhibitors. purified Giardia FBPA; further: nearly all actives have a fitted effect of over 55% in size
Target sequence (A8B2U2 whole entry, looked up): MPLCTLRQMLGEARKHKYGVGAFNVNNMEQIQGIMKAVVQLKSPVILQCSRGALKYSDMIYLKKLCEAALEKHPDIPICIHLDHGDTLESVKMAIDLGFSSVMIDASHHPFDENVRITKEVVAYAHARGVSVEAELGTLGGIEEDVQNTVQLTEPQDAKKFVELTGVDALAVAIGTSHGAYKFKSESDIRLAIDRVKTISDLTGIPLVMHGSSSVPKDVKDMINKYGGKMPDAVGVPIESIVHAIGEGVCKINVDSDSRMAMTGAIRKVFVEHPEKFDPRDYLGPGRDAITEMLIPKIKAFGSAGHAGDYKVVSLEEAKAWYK
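Giardia FBPA (40 nM reagent) was preincubated 10 min at RT with compound (up to 57.5 uM final), then substrate plus GAPDH/TPI/NAD/arsenate coupling system with diaphorase/resazurin was added; resorufin fluorescence (525/598 nm) was read after 20 min.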
AmpC inh no detg = AmpC beta-lactamase inhibition without detergent; P00811; AmpC nitrocefin hydrolysis, absorbance 480 nm, 0.0001% Triton; Potency, µM (doses to about 57.1 µM), actives largely listed as inhibitors; 0.52% of 330,000 active; AID 485341; further: nearly all actives have a fitted effect of over 20% in size
Target sequence (P00811 whole entry, looked up): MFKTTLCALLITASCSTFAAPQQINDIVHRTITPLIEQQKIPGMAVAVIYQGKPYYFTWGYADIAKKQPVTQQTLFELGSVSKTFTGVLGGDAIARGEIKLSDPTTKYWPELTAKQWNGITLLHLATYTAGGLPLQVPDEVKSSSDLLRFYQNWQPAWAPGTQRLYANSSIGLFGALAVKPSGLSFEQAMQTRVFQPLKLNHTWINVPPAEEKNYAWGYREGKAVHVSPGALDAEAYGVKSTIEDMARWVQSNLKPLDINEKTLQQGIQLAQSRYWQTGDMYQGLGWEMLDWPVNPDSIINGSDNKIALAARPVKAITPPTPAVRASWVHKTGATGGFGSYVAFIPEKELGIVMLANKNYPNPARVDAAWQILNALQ
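AmpC (5.3 nM in the dispensed reagent) in 20 mM phosphate pH 7.0 with 0.01% (detergent screen) or 0.0001% Triton X-100 was preincubated with compounds for 15 min at room temperature. Nitrocefin was then added from an 800 uM solution, and hydrolysis was followed at 480 nm.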
AmpC detergent = inhibitors of E. coli AmpC beta-lactamase with detergent | Potency, µM (doses to about 114 µM), usual class: inhibitors | AID 485294 | AmpC hydrolysis of nitrocefin, absorbance 480 nm, 0.01% Triton | 0.041% of 370,000 active; further: nearly all actives have a fitted effect of over 25% in size
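20 mM phosphate pH 7.0 + 0.01% (detergent screen) or 0.0001% Triton X-100; 5.3 nM AmpC reagent; cpd preinc 15 min RT; nitrocefin (800 uM stock) to start; A480 q20 s × 4 min; Activity was normalised to no-enzyme and no-compound control wells.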
Sm TGR inh = blocks Schistosoma mansoni thioredoxin glutathione reductase | Q962Y6 | purified TGR, DTNB reduction, TNB absorbance 405 nm | Potency, µM (top dose mostly 114 µM), actives largely listed as inhibitors | 3% of 360,000 active; further: nearly all actives have a fitted effect of over 60% in size
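First, TGR (20 nM dispensed) and NADPH were mixed with compound. Second, a 15 min room-temperature incubation followed. Third, further NADPH and then DTNB were added to start the reaction. Finally, TNB absorbance was monitored kinetically.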
RE007 growth inh = less growth of the S. pombe RE007 Vpr strain; AID 651644; S. pombe RE007 Vpr strain, BacTiter-Glo ATP luminescence, 24 h; Potency, µM (highest dose often 92.2 µM), usual class: inhibitors; 0.21% of 360,000 active; active means well fitted falling curve with a large enough effect; inconclusive means small, poorly fitted or top-dose-only effect; inactive means no such curve, though single readings can be large or run the other way; further: nearly all actives have a fitted effect of over 50% in size
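Fission yeast RE007 carrying one integrated HIV-1 vpr copy, seeded at OD 0.01 in PMG+AL medium with 23 nL pinned compound. Grown 24 h at 30 degrees; viability read by BacTiter-Glo luminescence after 5 min.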
Numbers stand for hits; [ ] = remark or other dose. Only some compounds are listed: those with a hit (about 3.4% of all), similar ones and a draw of the others. Unless noted, the call rests on the fitted dose curve; in most records, active means well fitted curve in the direction sought with a large enough effect; inconclusive means small, poorly fitted or top-dose-only effect, or another doubt; inactive means no such curve, though single readings can be large; an effect the other way counts as inactive or inconclusive.

Oc1c(C(Nc2ccccn2)c2ccccn2)ccc2cccnc12 (stereo not given) was read as FBPA Giardia inh inconclusive, AmpC inh no detg inactive, AmpC detergent inconclusive, Sm TGR inh 22µM and RE007 growth inh inconclusive.
`Cc1cccc(C)c1OCC(O)Cn1c2ccccc2c2ccccc21` (stereo not given) gave FBPA Giardia inh inactive, AmpC inh no detg inactive, AmpC detergent inactive, Sm TGR inh inactive and RE007 growth inh 35µM.
Screening CC[n+]1c(/C=C/C=C/c2ccc(N(C)C)cc2)sc2ccccc21 returned FBPA Giardia inh inactive, AmpC inh no detg inactive, AmpC detergent inactive, Sm TGR inh inconclusive and RE007 growth inh 6.3µM.
Screening NC(=S)NNc1cc(Cl)cc(Cl)c1 returned FBPA Giardia inh inconclusive, AmpC inh no detg inactive, AmpC detergent inactive, Sm TGR inh inconclusive and RE007 growth inh 8.91µM.
Screening O=C(N/N=C/C=C\c1ccccc1[N+](=O)[O-])c1cc(-c2ccc3ccccc3c2)n[nH]1 returned FBPA Giardia inh inactive, AmpC inh no detg 10µM, AmpC detergent inactive, Sm TGR inh inactive and RE007 growth inh inactive.
`Cc1ccc(S(=O)(=O)C(CNC(=O)c2c(F)cccc2F)c2ccco2)cc1` (stereo not given) gave AmpC detergent inactive and Sm TGR inh inactive.
For CCOC(NC(=O)c1ccccc1)C(NC(=O)c1ccccc1)OCC (stereo not given) the results were FBPA Giardia inh inactive, AmpC inh no detg inactive, AmpC detergent inactive, Sm TGR inh inactive and RE007 growth inh inactive.
For Cc1noc(C)c1S(=O)(=O)NCCCN1CCN(Cc2ccccc2)CC1 the results were FBPA Giardia inh inactive, AmpC inh no detg inactive, AmpC detergent inactive and Sm TGR inh inactive.
Oc1ccc(Cn2ccnc2)c2cccnc12 was read as FBPA Giardia inh inconclusive, AmpC inh no detg inactive, AmpC detergent inactive, Sm TGR inh 22.4µM and RE007 growth inh inactive.
COC(=O)c1ccccc1NC(=S)NC(=O)c1ccc(C)cc1 was read as FBPA Giardia inh inactive, AmpC inh no detg inactive, AmpC detergent inactive, Sm TGR inh 11µM and RE007 growth inh inactive.
For C/C(=N\NC(=O)c1cc2ccccc2cc1O)c1ccc(C)o1 the results were AmpC inh no detg 7.94µM, AmpC detergent inactive, Sm TGR inh inactive and RE007 growth inh inactive.
C/C(=N/NC(=O)c1cc2ccccc2cc1O)c1ccco1 was read as AmpC inh no detg 25.1µM, AmpC detergent inactive, Sm TGR inh inactive and RE007 growth inh inactive.
For O=C(Sc1ccc(Cl)cc1)c1cccc(Cn2cc(C(F)(F)F)ccc2=O)c1 the results were FBPA Giardia inh inactive, AmpC inh no detg inactive, AmpC detergent inactive, Sm TGR inh 20µM and RE007 growth inh inactive.
`C/C(=N\NC(=O)c1cc(C)nc2ccccc12)c1ccco1` gave FBPA Giardia inh inactive, AmpC inh no detg inactive[2.29 µM], AmpC detergent inactive, Sm TGR inh inactive and RE007 growth inh inactive.
Screening O=C(NCc1ccco1)/C(=C\c1ccco1)NC(=O)c1ccccc1Cl returned FBPA Giardia inh inactive, AmpC inh no detg inactive, AmpC detergent inactive, Sm TGR inh inactive and RE007 growth inh inactive.
Screening Cc1nc(C)c(-c2ccc(SCc3cccc(F)c3)nn2)s1 returned FBPA Giardia inh inactive, AmpC inh no detg inactive, AmpC detergent inactive, Sm TGR inh inactive and RE007 growth inh inactive.
Screening Fc1ccc(C2c3cccn3CCN2C(=S)Nc2cccc(F)c2)cc1 (stereo not given) returned FBPA Giardia inh inactive, AmpC inh no detg inactive, AmpC detergent inactive, Sm TGR inh inactive and RE007 growth inh inactive.
Screening COc1ccc(CCC(C)N2CCC(Oc3ccc(C(=O)N4CCCC4)cc3)CC2)cc1 (stereo not given) returned AmpC inh no detg inactive, AmpC detergent inactive, Sm TGR inh 28µM and RE007 growth inh inactive.
`CCc1nc2ccccc2c(C(=O)Oc2cccc3cccnc23)c1C` gave FBPA Giardia inh inactive, AmpC inh no detg inactive, AmpC detergent inactive, Sm TGR inh inactive and RE007 growth inh inactive.
Screening COc1cc(-c2coc3cc(OC)c(OC)c(OC)c3c2=O)cc(OC)c1OC returned FBPA Giardia inh inactive.
COc1cc(NC(=O)CN(C)S(=O)(=O)c2ccc(-c3ccc(=O)[nH]n3)s2)cc(OC)c1 was read as FBPA Giardia inh inactive, AmpC inh no detg inactive, AmpC detergent inactive, Sm TGR inh 32µM and RE007 growth inh inactive.
CCCCc1nc2ccccc2c(NC(=O)CN(CC)CC)c1CCC was read as FBPA Giardia inh inactive, AmpC inh no detg inactive, AmpC detergent inconclusive, Sm TGR inh inactive and RE007 growth inh inactive.
CC(=O)Nc1ccc(N2CCCCC2)cc1 was read as FBPA Giardia inh inactive, AmpC inh no detg inactive, AmpC detergent inactive, Sm TGR inh inactive and RE007 growth inh inactive.
Screening COc1ccc(CNC(=O)C(=O)NCC(c2ccco2)S(=O)(=O)c2cccs2)cc1 (stereo not given) returned AmpC detergent inactive and Sm TGR inh 17.8µM.
`O=C(/C=C/c1ccc(Br)o1)Nc1nccs1` gave FBPA Giardia inh inactive, AmpC inh no detg inactive[11.4 µM], AmpC detergent inactive, Sm TGR inh 3.2µM and RE007 growth inh inactive.
For Cc1ccccc1CC(=O)N1CCN(C(=O)c2ccco2)CC1 the results were FBPA Giardia inh inactive, AmpC inh no detg inactive, AmpC detergent inactive, Sm TGR inh inactive and RE007 growth inh inactive.
Screening O=C(O)CCc1ncc(C(F)(F)F)cc1Cl returned FBPA Giardia inh inactive, AmpC inh no detg inactive, AmpC detergent inactive, Sm TGR inh inactive and RE007 growth inh inactive.
Cc1ccc(C)c(NC(=O)c2cc3ccccn3n2)c1 was read as FBPA Giardia inh inactive, AmpC inh no detg 4.5µM, AmpC detergent inconclusive, Sm TGR inh inactive and RE007 growth inh inactive.
Screening Cc1cc(C)nc(NS(=O)(=O)c2ccc(NC(=S)NC(=O)c3ccco3)cc2)n1 returned FBPA Giardia inh inactive, AmpC inh no detg inactive, AmpC detergent inactive, Sm TGR inh 14.1µM and RE007 growth inh inactive.
For O=C(OCCCCN1C(=O)c2ccccc2C1=O)c1n[nH]c2ccccc12 the results were FBPA Giardia inh inactive, AmpC inh no detg inactive, AmpC detergent inactive, Sm TGR inh inactive and RE007 growth inh inactive.
`Cc1ccc(/C=c2/sc3n(c2=O)CCCN=3)o1` gave FBPA Giardia inh inconclusive, AmpC inh no detg inactive, AmpC detergent inconclusive, Sm TGR inh 11µM and RE007 growth inh inactive.
